Laboratory results taken from ChEMBL document CHEMBL3988442, “University of Dundee, Small-Polar-MMV Screening Library” (2021).
About 13,000 (27%) of roughly 48,000 compounds showed an effect of 50% or more. The list shows a part of the results.

system: Wolbachia pipientis; assay: Anti-Wolbachia Cell-Based Screen; assay type: functional; set-up: scale not given: in the data most compounds retested in dose-response had high values; conditions: 5 µM

Row | SMILES | Percent Effect [%]
1 | CCOCCC(=O)N1C[C@H]2CC[C@@H]1CN(Cc1ccncc1)C2 | 3.16
2 | COc1ncccc1CN1C[C@@H]2COC[C@]2(COCC2CC2)C1.O=C(O)C(F)(F)F.O=C(O)C(F)(F)F | 12.64
3 | O=C(NC1CC(F)(F)C1)[C@]12COC[C@H]1CN(Cc1cccnc1)C2.O=C(O)C(F)(F)F.O=C(O)C(F)(F)F | 1.025
4 | Cc1nc(C)c(CC(=O)N2CCN(CC(C)C)CC2)c(=O)[nH]1 | -15.6
5 | O=C(O)C(F)(F)F.c1cncc(CN2C[C@H]3CCC[C@@H](CNc4cnccn4)[C@H]3C2)c1 | 134.5
6 | Cc1ccccc1-n1nc(C)c(CN(C)C(C)Cc2ccccn2)c1C.O=C(O)CC(O)(CC(=O)O)C(=O)O (stereo unspecified) | 108.5
7 | COCCN1C[C@H]2CC[C@@H]1CN(Cc1ccc3ccccc3n1)C2 | 26.94
8 | O=C(c1cccnc1)N1C[C@@H]2CC[C@H](C1)N(Cc1ncc[nH]1)C2 | -11.14
9 | O=C(COc1cccc(F)c1)N1C[C@@H](O)[C@H](N2CCOCC2)C1 | 106.1
10 | Cc1nc(C2CCCN(C(C)C)C2)sc1Br (stereo unspecified) | 117
11 | Cc1cc(CN2C[C@H]3CC[C@@H]2CN(Cc2[nH]cnc2C)C3)on1 | 1.495
12 | CCOCC(O)CN1CCN(C(=O)Cc2ccccc2C)CC1 (stereo unspecified) | -8.235
13 | Cl.Cl.c1ccc(COC[C@H]2CCC[C@@]23CNCCO3)nc1 | 88.66
14 | O=C(N1CCCC1)N1C[C@H]2CC[C@@H]1CN(Cc1ccncc1)C2 | 3.012
15 | O[C@@]1(CNCCCNc2cccnc2)CCCN2CCCC[C@@H]21 | 3.199
16 | O=C1NC[C@H]2CN(Cc3ccccn3)CCN12 | -1.346
17 | c1ccc2c(c1)CCC21CN(CCc2ccncc2)CCO1 (stereo unspecified) | -6.517
18 | CCOC(=O)[C@@H]1[C@H]2CN(C(=O)OC)CCN2C[C@H]1c1ccccc1 | 104.3
19 | Cc1ccc2c(c1)C1(CCNCC1)CC2NC1CC1.Cl.Cl (stereo unspecified) | 133.8
20 | Cc1ccc(N2CCN(C)c3ncccc3C2)nn1.O=C(O)C(F)(F)F | 6.797
21 | CCCc1nnc2sc(C3CCN(CC)CC3)nn12 | 103.4

Row | SMILES | Percent Effect [%]
22 | COc1cccc(Cn2cc(C3=CCN(CCO)CC3)cn2)c1 | 104.2
23 | CN(C)C(=O)CN1CCCC2(CCN(c3ccc(C#N)cn3)C2)C1.O=C(O)C(F)(F)F (stereo unspecified) | -7.726
24 | CCN1CCOCC2(CCCN(C(=O)c3conc3C)C2)C1.O=C(O)C(F)(F)F (stereo unspecified) | 89.52
25 | CCN(CC)CCN1CCO[C@H]2[C@@H](OCc3ccccn3)CC[C@@H]21 | -0.06843
26 | Cn1cc(N2CC[C@@H]3CN(Cc4ccncc4)C[C@H]3C2=O)cn1.O=C(O)C(F)(F)F.O=C(O)C(F)(F)F | -47.34
27 | Cc1ccc2c(c1)C(NC(C)C)CC21CCNCC1.Cl (stereo unspecified) | -5.487
28 | Cc1nc(C2(NCc3cc(C#N)ccc3F)CCCCC2)no1 | 11.5
29 | Cc1cnc(N2CCC[C@@H]3CN(CC(=O)N(C)C)C[C@@H]32)nc1.O=C(O)C(F)(F)F.O=C(O)C(F)(F)F | -0.2022
30 | CC(C)=CCN1C(=O)[C@H]2CC[C@@H]1CN(Cc1cccnc1N)C2 | 18.56
31 | NCC1(c2cccc(F)c2)CCOCC1 | -10.48
32 | CS(=O)(=O)NCc1cncc2c1CCN(CC1CCOC1)C2.Cl.Cl (stereo unspecified) | -2.425
33 | O=C(NCc1cccnc1)[C@H]1CN2CCC1C[C@@H]2Cn1cc(CO)nn1 (stereo partly specified) | 4.498
34 | Cl.O=C(NCC(F)(F)F)C1=NOC2(CCCNC2)C1 (stereo unspecified) | 8.664
35 | Cn1cncc1CN1C[C@@H]2OCCN(c3ncccn3)[C@@H]2C1.O=C(O)C(F)(F)F | -0.0713
36 | Fc1ccc(CN2C[C@@H](OCc3ccccn3)[C@H]3COC[C@H]32)cc1.O=C(O)C(F)(F)F.O=C(O)C(F)(F)F | 103
37 | Cc1nc(C)c(C)c(N2CCC3(CCN(C)C3)C2)n1 (stereo unspecified) | -3
38 | Cc1cc(CC(=O)N2CCN(CC3CC3)[C@@H]3CS(=O)(=O)C[C@@H]32)ccc1F | 7.302
39 | Cc1noc(C)c1CN1CCO[C@H]2[C@H](Oc3ccccn3)CC[C@@H]21.O=C(O)C(F)(F)F.O=C(O)C(F)(F)F | -5.059
40 | O=C1CSC(c2ccc3c(c2)OCO3)c2cn[nH]c2N1 (stereo unspecified) | 128
41 | CCNC(=O)CN1CCSC2(CCCCC2)C1 | -30.52
